Test results: the supplement of paper PMC12669032

Assays:
Test in all cases: growth AUC relative to DMSO control (median of replicates) (fraction); higher = more growth (less inhibition), active = hit call of the paper
Settings in all cases: 20 µM; 24 h;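 active = AUC reduced over 20% with Padj below 0.05 in at least 2 of 3 replicates; inactive = otherwise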
[1] = test system: Akkermansia muciniphila
Outline: (§1)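 Hourly OD600 readings over 24 h tracked anaerobic gut bacterial monocultures grown at 37 °C in mGAM from OD600 0.05 with 20 µM compound (1% DMSO). After the minimum OD was set to 0, area under the growth curve was normalised to the plate median of solvent-only wells, or to row and column medians on the industrial chemical plate. Values are medians of three biological replicates grown on separate days.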

[2] = test system: Bacteroides caccae
Outline: as §1

[3] = test system: Bacteroides clarus
Outline: as §1

[4] = test system: Bacteroides dorei
Outline: as §1

[5] = test system: Bacteroides stercoris
Outline: as §1

[6] = test system: Bacteroides thetaiotaomicron
Outline: as §1

[7] = test system: Bacteroides uniformis
Outline: as §1

[8] = test system: Bifidobacterium longum subsp. longum
Outline: as §1

[9] = test system: Clostridium difficile
Outline: as §1

[10] = test system: Collinsella aerofaciens
Outline: as §1

[11] = test system: Coprococcus comes
Outline: as §1

[12] = test system: Escherichia coli ED1a
Outline: as §1

[13] = test system: Escherichia coli IAI1
Outline: as §1

[14] = test system: Eubacterium rectale
Outline: as §1

[15] = test system: Fusobacterium nucleatum subsp. animalis
Outline: as §1

[16] = test system: Lactobacillus gasseri
Outline: as §1

[17] = test system: Lactobacillus paracasei
Outline: as §1

[18] = test system: Odoribacter splanchnicus
Outline: as §1

[19] = test system: Parabacteroides distasonis
Outline: as §1

[20] = test system: Parabacteroides merdae
Outline: as §1

Measured: growth AUC

COC(=O)c1c(Cl)c(Cl)c(C(=O)OC)c(Cl)c1Cl
inactive: [1] 0.846 | [2] 1.04 | [3] 0.985 | [4] 1.02 | [5] 0.88 | [6] 1.02 | [7] 0.994 | [8] 0.953 | [9] 1.07 | [10] 0.986 | [11] 1.05 | [12] 0.979 | [13] 0.995 | [14] 1.16 | [15] 0.963 | [16] 0.974 | [17] 0.982 | [18] 1.1 | [19] 0.979 | [20] 1.01

CN(C)C(=O)Nc1ccc(Oc2ccc(Cl)cc2)cc1
inactive: [1] 0.943 | [2] 0.863 | [3] 0.948 | [4] 0.871 | [5] 0.819 | [6] 0.92 | [7] 1.02 | [8] 0.991 | [9] 0.96 | [10] 0.924 | [11] 0.938 | [12] 0.95 | [13] 0.938 | [14] 1.24 | [15] 0.849 | [16] 0.926 | [17] 1.08 | [18] 1.1 | [19] 0.937 | [20] 0.918

Cc1cc(N(C)C)nc(Cl)n1
inactive: [1] 0.999 | [2] 0.916 | [3] 1.02 | [4] 0.985 | [5] 1.26 | [6] 1.02 | [7] 0.98 | [8] 0.985 | [9] 0.976 | [10] 0.977 | [11] 0.97 | [12] 1.02 | [13] 0.992 | [14] 1.06 | [15] 1.11 | [16] 0.947 | [17] 0.99 | [18] 0.998 | [19] 1.03 | [20] 0.998

CCNc1nc(NC(C)(C)C)nc(OC)n1
inactive: [1] 0.972 | [2] 0.985 | [3] 0.998 | [4] 0.992 | [5] 1.11 | [6] 0.987 | [7] 0.985 | [8] 1.02 | [9] 0.998 | [10] 1.07 | [11] 1.03 | [12] 1.04 | [13] 1.03 | [14] 1.06 | [15] 1.01 | [16] 1.03 | [17] 1.01 | [18] 1.07 | [19] 1.07 | [20] 0.99

c1cc2ccc3ccc4ccc5cccc6c(c1)c2c3c4c56
inactive: [1] 0.936 | [2] 1 | [3] 1 | [4] 1.01 | [5] 1 | [6] 1 | [7] 1 | [8] 1.03 | [9] 0.971 | [10] 0.993 | [11] 1.01 | [12] 1.04 | [13] 1.01 | [14] 0.999 | [15] 0.946 | [16] 0.994 | [17] 1.02 | [18] 1.01 | [19] 1.04 | [20] 1.02

COC(=O)[C@@H](C)Oc1ccc(Oc2ncc(C(F)(F)F)cc2Cl)cc1
inactive: [1] 1.04 | [2] 0.831 | [3] 1.01 | [4] 0.984 | [5] 1.16 | [6] 0.963 | [7] 0.907 | [8] 0.976 | [9] 1.05 | [10] 0.981 | [11] 1.02 | [12] 1.02 | [13] 1.01 | [14] 1.05 | [15] 1.06 | [16] 0.889 | [17] 1.04 | [18] 0.946 | [19] 0.913 | [20] 1.01

O.O.O=[N+]([O-])c1ccc([O-])cc1.[Na+]
inactive: [1] 1.02 | [2] 0.999 | [3] 1 | [4] 0.988 | [5] 1.09 | [6] 1.02 | [7] 0.989 | [8] 1.08 | [9] 1.04 | [10] 1.02 | [11] 1.09 | [12] 1.05 | [13] 1.01 | [14] 0.918 | [15] 0.968 | [16] 1.01 | [17] 1.04 | [18] 0.85 | [19] 0.971 | [20] 0.994

O=C(O)COc1ccc(Cl)c2cccnc12
inactive: [1] 0.981 | [2] 1.03 | [3] 1.03 | [4] 0.976 | [5] 1.14 | [6] 0.997 | [7] 1 | [8] 0.99 | [9] 0.954 | [10] 1.02 | [11] 0.997 | [12] 1.05 | [13] 1.04 | [14] 1.02 | [15] 1.11 | [16] 1.07 | [17] 1.01 | [18] 1.01 | [19] 1 | [20] 1

COC(=O)C(C)Oc1ccc(Oc2ncc(C(F)(F)F)cc2Cl)cc1 (stereo not given)
inactive: [1] 1.11 | [2] 0.968 | [3] 0.977 | [4] 0.964 | [5] 0.912 | [6] 0.992 | [7] 0.886 | [8] 1.02 | [9] 0.98 | [10] 0.954 | [11] 1.02 | [12] 0.972 | [13] 0.987 | [14] 1.05 | [15] 0.954 | [16] 0.84 | [17] 0.995 | [18] 1.03 | [19] 0.834 | [20] 0.963

CC(C)(C)Nc1nc(N)nc(Cl)n1
inactive: [1] 1.06 | [2] 0.991 | [3] 0.997 | [4] 0.993 | [5] 0.991 | [6] 0.979 | [7] 0.962 | [8] 0.982 | [9] 0.997 | [10] 0.998 | [11] 0.999 | [12] 1.03 | [13] 0.998 | [14] 0.979 | [15] 1 | [16] 0.974 | [17] 0.987 | [18] 0.995 | [19] 1.02 | [20] 0.97

O=C(Oc1ccccc1)n1c(C(F)(F)F)nc2cc(Cl)c(Cl)cc21
active: [1] 0.177 | [2] 0.215 | [3] 0.121 | [4] 0.236 | [5] 0.0063 | [6] 0.0816 | [7] 0.0127 | [9] 0.561 | [12] 0.704 | [13] 0.588 | [14] 0.635 | [16] 0.431 | [17] 0.688 | [18] 0.0297 | [19] 0.106 | [20] 0.144
inactive: [8] 0.891 | [10] 0.958 | [11] 1.03 | [15] 0.71

CCCCCCCC(=O)Oc1c(Br)cc(C#N)cc1Br
inactive: [1] 1.06 | [2] 0.934 | [3] 0.959 | [4] 1.04 | [5] 0.842 | [6] 1.04 | [7] 0.983 | [8] 1.06 | [9] 1.02 | [10] 0.971 | [11] 1.01 | [12] 0.973 | [13] 0.924 | [14] 1.15 | [15] 0.966 | [16] 0.987 | [17] 0.863 | [18] 1.12 | [19] 0.975 | [20] 0.922

CC(C)c1cc(Oc2ccccc2)cc(C(C)C)c1NC(=S)NC(C)(C)C
inactive: [1] 0.863 | [2] 0.984 | [3] 0.96 | [4] 0.983 | [5] 0.98 | [6] 0.97 | [7] 0.998 | [8] 0.929 | [9] 0.957 | [10] 1.03 | [11] 0.896 | [12] 1.01 | [13] 1.01 | [15] 0.911 | [16] 0.978 | [17] 1.03 | [18] 0.989 | [19] 1.05 | [20] 0.957
active: [14] 0.45

CCc1cccc(C)c1N(C(=O)C(=O)O)[C@@H](C)C(=O)O
inactive: [1] 1.17 | [2] 0.993 | [3] 1.02 | [4] 0.963 | [5] 1.06 | [6] 0.999 | [7] 0.999 | [8] 0.908 | [9] 0.903 | [10] 0.986 | [11] 1.02 | [12] 1.01 | [13] 0.988 | [14] 1.12 | [15] 1.03 | [16] 0.853 | [17] 1.01 | [18] 0.95 | [19] 0.809 | [20] 1.03

CC(C)(c1cc(Br)c(O)c(Br)c1)c1cc(Br)c(O)c(Br)c1
inactive: [1] 0.904 | [12] 1.04 | [13] 0.997
active: [2] 0.0238 | [3] 0.0496 | [4] 0.675 | [5] 0.0125 | [6] 0.662 | [7] 0.297 | [8] 0.252 | [9] 0.0683 | [10] 0.0491 | [11] 0.41 | [14] 0.0259 | [15] 0.465 | [16] 0.136 | [17] 0.0653 | [18] 0.0465 | [19] 0.0802 | [20] 0.151
